High-throughput results (PubChem)
Pol eta inh-1 – qHTS for Inhibitors of Polymerase Eta | DNA polymerase eta (Homo sapiens), Q9Y253 | recombinant Pol eta, fluorescent DNA replication assay | Potency, µM (series often up to 114 µM), inactives show at the highest dose activity change, negative = inhibition, actives largely listed as inhibitors | 1.2% of 390,000 active; note: potency is the fitted concentration of half-maximal effect; % is set by controls: 0 for no effect and ±100 for the full control effect
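Pol eta (10 nM) was preincubated with compounds for 15 min at room temperature, after which fluorescent replication substrate (50 nM final) was added to start the reaction. Fluorescence was read kinetically at 0 and 10 min.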
L3MBTL1 block – qHTS Assay for the Inhibitors of L3MBTL1. Lethal(3)malignant brain tumor-like protein 1 (Homo sapiens), Q9Y468. AlphaScreen L3MBTL1–H3K9me1 peptide binding. Potency, µM (doses to about 57.1 µM), inactives show at the top dose activity, negative = inhibition, hits mostly inhibitors. 0.66% of 230,000 active. AID 485360, 2010; note: potency is the fitted concentration of half-maximal effect; % is set by controls: 0 for no effect and ±100 for the full control effect; nearly all actives have a fitted effect of over 60% in size
Target sequence (Q9Y468 whole entry, looked up): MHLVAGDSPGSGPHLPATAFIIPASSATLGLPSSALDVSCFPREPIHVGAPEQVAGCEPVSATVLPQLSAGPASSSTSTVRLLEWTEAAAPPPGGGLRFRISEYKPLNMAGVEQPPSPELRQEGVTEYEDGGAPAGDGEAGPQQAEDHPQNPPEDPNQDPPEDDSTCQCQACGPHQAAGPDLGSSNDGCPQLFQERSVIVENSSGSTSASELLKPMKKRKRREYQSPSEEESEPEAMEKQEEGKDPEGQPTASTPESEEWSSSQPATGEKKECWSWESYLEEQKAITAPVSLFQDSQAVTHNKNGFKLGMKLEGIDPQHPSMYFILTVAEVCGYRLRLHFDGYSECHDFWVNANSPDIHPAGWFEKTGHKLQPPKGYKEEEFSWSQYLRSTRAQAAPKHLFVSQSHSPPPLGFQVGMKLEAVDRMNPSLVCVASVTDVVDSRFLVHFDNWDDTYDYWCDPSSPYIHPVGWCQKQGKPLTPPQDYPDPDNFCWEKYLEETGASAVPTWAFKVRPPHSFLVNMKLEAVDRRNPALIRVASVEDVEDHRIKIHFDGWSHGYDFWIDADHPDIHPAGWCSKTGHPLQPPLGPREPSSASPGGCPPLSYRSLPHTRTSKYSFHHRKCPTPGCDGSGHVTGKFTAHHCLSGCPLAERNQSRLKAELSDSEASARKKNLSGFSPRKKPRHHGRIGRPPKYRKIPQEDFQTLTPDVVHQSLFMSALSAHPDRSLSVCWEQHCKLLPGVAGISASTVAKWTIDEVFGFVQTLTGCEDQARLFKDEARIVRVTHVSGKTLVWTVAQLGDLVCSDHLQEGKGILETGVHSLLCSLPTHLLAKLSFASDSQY
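Displacement of a biotinylated histone H3(1-15) peptide monomethylated at Lys9 (75 nM) from L3MBTL1 (50 nM) was measured by AlphaScreen after a 30 min room-temperature compound incubation; cefsulodin titration served as intraplate control.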
APEX1 inh – qHTS Assay for Inhibitors of the Human Apurinic/apyrimidinic Endonuclease 1 (APE1); DNA repair nuclease/redox regulator APEX1 (Homo sapiens), P27695; recombinant APE1, TAMRA/BHQ-2 abasic DNA cleavage fluorescence; Potency, µM (top dose mostly 65.8 µM), for the others: top-dose activity change, negative = inhibition, hits mostly inhibitors; 0.35% of 350,000 active; AID 2517, 2012;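 note: potency is the fitted concentration of half-maximal effect; plate controls were vehicle for no effect and reference inhibitor for full effect; nearly all actives have a fitted effect of over 55% in size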
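Substrate: short duplex with […] THF abasic site, 5'-TAMRA and 3'-BHQ-2, 50 nM final. APE1 at 0.75 nM, preincubated 15 min RT with compound. Fluorescence increase from first to third read measured activity.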
POLB inh – qHTS Assay for Inhibitors of DNA Polymerase Beta; 1.3% of 340,000 active; Potency, µM (titrated, usually from 114 µM), without a hit: top-dose activity change, negative = inhibition, most hits filed as inhibitors; Pol beta primer extension/strand displacement, fluorescence kinetic; note: potency is the fitted concentration of half-maximal effect; % is set by controls: 0 for no effect and ±100 for the full control effect
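Homogeneous kinetic assay of primer extension and strand displacement by 10 nM Pol beta, preincubated 15 min at room temperature with compound before 50 nM substrate (final) was added. Read at 0 and 10 min; four-parameter Hill fit.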
Pol iota inh – qHTS for Inhibitors of Polymerase Iota; DNA polymerase iota (Homo sapiens), Q9UNA4; Pol iota fluorescent replication assay, 10 min; Potency, µM (series often up to 115 µM), for the others: at the highest dose activity, negative = inhibition, usual class: inhibitors; 1% of 390,000 active; note: potency is the fitted concentration of half-maximal effect
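Pol iota at 10 nM preincubated 15 min with compounds at room temperature; reaction started with fluorescent substrate, 50 nM final. Fluorescence read kinetically at 0 and 10 min; buffer-only wells as negative control.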
Pol kappa inh-1 – qHTS for Inhibitors of Polymerase Kappa. DNA polymerase kappa (Homo sapiens), Q9UBT6. purified Pol kappa, fluorescent DNA synthesis assay, 10 min. Potency, µM (highest dose often 107 µM), for inactives: at the top dose activity, negative = inhibition, usual class: inhibitors. 0.53% of 400,000 active. AID 588579, 2011; note: potency is the fitted concentration of half-maximal effect; % is set by controls: 0 for no effect and ±100 for the full control effect
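Kinetic fluorescence screen: compound preincubated 15 min RT with 10 nM enzyme; 50 nM substrate (final) initiates; reads at 0/10 min.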
GALK inh confirm – Confirmation Assay for Inhibitors of Human Galactokinase (GALK). AID 2015, 2009. Potency, µM (top dose mostly 115 µM), for inactives: at the top dose activity, negative = inhibition, hits mostly inhibitors. purified GALK, Kinase-Glo ATP depletion luminescence. 70% of 150 active. shares compounds with Pol eta inh-1
GALK redox cs – Confirmatory Assay for Inhibitors of Human Galactokinase (GALK): Phenol-HRP redox assay counterscreen. 40% of 150 active. Phenol red-HRP H2O2 redox cycling, absorbance 600 nm. Potency, µM (titrated, usually from 115 µM), for the others: at the highest dose activity change, negative = H2O2 signal, most hits filed as inhibitors. shares compounds with Pol eta inh-1
HEK293 viability – Secondary Assay for Inhibitors of Human Galactokinase (GALK): HEK-293 Cell Viability Assay. shares compounds with Pol eta inh-1. HEK-293 viability, ATP luminescence (CellTiter-Glo), 24/48 h. Potency, µM (series often up to 46.1 µM), for inactives: at the top dose activity change, negative = cytotoxicity, usual class: inhibitors. 10% of 170 active. AID 2547, 2010; note: potency is the fitted concentration of half-maximal effect; % is set by controls: 0 for no effect and ±100 for the full control effect
Pol kappa inh-2 – qHTS for Inhibitors of Polymerase Kappa: Confirmatory Assay for Cherry-picked Compounds; shares compounds with Pol eta inh-1; 76% of 920 active; purified Pol-kappa, fluorescent strand-displacement substrate; Potency, µM, most hits filed as inhibitors; note: potency is the fitted concentration of half-maximal effect
Pol eta inh-2 – qHTS for Inhibitors of Polymerase Eta: Confirmatory Assay for Cherry-picked Compounds. shares compounds with Pol eta inh-1. Pol eta primer extension, TAMRA/BHQ fluorescence, 10 min. Potency, µM, actives largely listed as inhibitors. 64% of 2,600 active; note: potency is the fitted concentration of half-maximal effect
An asterisk follows results filed as active; ? = inconclusive; nt = not tested or not shown; [ ] = another dose, or the depositor's remark. The list is not random: actives were taken first. Their share in the collection is about 2.5%. Calls come from the whole dose curve; as a rule, active = well fitted curve in the direction sought with a large enough effect; inconclusive = small, poorly fitted or top-dose-only effect, or another doubt; inactive = no such curve, though single readings can be large; an effect the other way counts as inactive or inconclusive.

SMILES	Pol eta inh-1	L3MBTL1 block	APEX1 inh	POLB inh	Pol iota inh	Pol kappa inh-1	Pol eta inh-2	others
Cc1ccc(C(=O)Nc2nc(-c3ccco3)c(-c3ccco3)s2)o1	14.1µM*	?	-1.2%	nt	?	-31.2%	60.1*	Pol kappa inh-2=15*
C=CCOCCN1C(=O)C2C3C=CC(C2C1=O)C1C2C(=O)N(CCOCC=C)C(=O)C2C31 (stereo not drawn)	20µM*	nt	?	?	28.2µM*	?	67.5*
COC1CCN(Cc2c(C(=O)N3CCc4ccccc4C3)nc3ccc(Cl)cn23)CC1	-15.3%	nt	10.0%	35.7%	22.6%	-10.0%	nt
COc1ccc(CC(=O)Nc2sc3c(c2C(=O)Nc2ccc(C)cc2)CCCCC3)cc1	?	nt	nt	?	-21.5%	-16.4%	?	Pol kappa inh-2=?
CCOc1ccccc1Oc1nc(C)nc2c1oc1ccccc12	-28.4%	nt	nt	1.7%	24.9%	0.0%[60.1 µM]	nt
Cc1ccc(C(=O)NC2(O)C(=O)c3ccccc3C2=O)cc1C	44.7µM*	nt	?	11.6%	2µM*	-9.2%	?	GALK inh confirm=26.6µM*;GALK redox cs=11.9µM*;HEK293 viability=3.1%
COC(=O)N[C@@H](c1cccc(C)c1)[C@@H](C)[N+](=O)[O-]	nt	nt	5.6%	nt	nt	nt	nt
Cc1ccc2c(c1)-c1c(cnc3cc(-c4ccccc4)nn13)CO2	-13.0%	nt	nt	-2.2%	14.6%	12.0%	nt
O=C(NC1CCCCC1)c1sc(=S)n2c1[nH]c(=O)c1ccccc12	25.1µM*	-2.5%	-3.9%	17.8µM*	-24.7%	-23.4%	nt	Pol kappa inh-2=?
CCc1ccc(S(=O)(=O)c2nnn3c2nc(N2CCCC(C)C2)c2cc(Cl)ccc23)cc1 (stereo not drawn)	-16.6%	nt	nt	5.4%	9.1%	-10.7%	nt
Oc1c(Br)cc(/C=N/n2c(-c3ccccc3)n[nH]c2=S)cc1Br	-13.6%	2.3%	-22.4%	-9.0%	164.1%	-11.2%	nt
CCC(=O)Nc1ccc2nc3c(=O)n(C)c(=O)n(C)c3nc2c1	-2.8%	nt	nt	25.6%	13.9%	11.3%	nt
Cc1cc2c(C)nc(N/N=C/c3ccc(F)cc3)nc2o1	-19.0%	-7.6%	1.0%	?	-18.3%	-7.3%	nt
CCN(CC)c1ccc(NC(=O)CSc2ccsc2[N+](=O)[O-])c(C)c1	44.7µM*	?	6.5%	25.1µM*	?	?	?	Pol kappa inh-2=59.7*
CCOC(=O)Cc1csc(-n2sc3ccccc3c2=O)n1	39.8µM*	nt	8.9%	?	-17.3%	-27.6%	?
CCc1ccc2[nH]c(=O)c(C(c3nnnn3CCOC)N3CCN(c4ccc(F)cc4)CC3)cc2c1 (stereo not drawn)	-14.4%	nt	-3.0%	7.2%	-2.5%	-6.6%	nt
O=C(NCCO)c1cc([N+](=O)[O-])cc2c1C=Cc1ccccc1O2	-5.9%	12.4%	-1.4%	0.3%	127.3%	-2.4%	nt
O=C(Nc1nnc(-c2ccccc2F)s1)C1CCCO1 (stereo not drawn)	14.1µM*	-20.1%	-4.5%	31.6µM*	50.1µM*	?	?
Cc1ccc2nc(NCc3ccccc3)c(C=NCc3cccnc3)c(=O)n2c1	-13.0%	nt	7.5%	0.3%	12.7%	7.9%	nt
O=C1c2cc(O)cc(O)c2C(=O)c2c1cc(O)c([C@@H](CO)CCO)c2O	44.7µM*	nt	nt	nt	?	79.4µM*	?
O=C(NCc1ccc2c(c1)OCO2)C1CCCN1S(=O)(=O)c1ccc(F)cc1 (stereo not drawn)	-6.8%	nt	10.1%	11.3%	48.0%	-6.6%	nt
c1cc2c3c(c1)CCC[N+]3(C1CCCCC1)CCC2	nt	nt	nt	nt	26.6%	-14.3%	nt
CCOC(=O)CCN1C(=O)[C@H]2[C@H]3[C@H](O)[C@H](O)C/C(=N/NC(=O)OCC)[C@H]3CC[C@@H]2C1=O	nt	nt	15.8%[12.4 µM]	nt	nt	nt	nt
Cc1ccc(C)c(NC(=O)CCNS(=O)(=O)c2ccc3[nH]c(=O)oc3c2)c1	22.4µM*	nt	26.2%	11.2µM*	-17.4%	3.5%	?
CCOC(=O)c1c(Oc2ccc(C(C)=O)cc2)nnc(-c2ccccc2)c1-c1ccccc1	?	nt	nt	-8.7%	-17.3%	-16.9%	nt
SMILES	Pol eta inh-1	L3MBTL1 block	APEX1 inh	POLB inh	Pol iota inh	Pol kappa inh-1	Pol eta inh-2	others
CC(C)(C)OC(=O)N1C[C@H](O)C[C@H]1C(=O)OCC(=O)c1ccc([N+](=O)[O-])cc1	8.0%	nt	-2.9%	3.5%	15.4%	-13.9%	nt
O=C(Nc1cccc(C(=O)O)c1)/C(=C\c1ccco1)NC(=O)c1ccc(Br)o1	17.8µM*	nt	-1.4%[12.4 µM]	?	?	79.4µM*	37.9*	Pol kappa inh-2=23.8*
O=C(CC1N=C2c3ccccc3N=C(SCc3ccccc3F)N2C1=O)NCCc1ccccc1 (stereo not drawn)	-10.2%	nt	nt	-15.0%	3.0%	2.1%[60.1 µM]	nt
O=S(=O)(NCc1ccccc1)c1ccc(Cl)cc1	-11.8%	nt	2.6%	8.6%	21.9%	-7.3%	nt
Cc1cc(=O)oc2cc(OCC(O)CN3CCN(c4ccc(F)cc4)CC3)ccc12 (stereo not drawn)	-8.3%	-5.6%	4.5%	-0.2%	31.9%	-4.1%	nt
Cc1ccc(N(C)S(=O)(=O)c2ccc3c(c2)C(C)(C)C(=O)N3C)cc1C	-9.7%	nt	nt	26.0%	2.0%	17.0%	nt
CN(C)c1ccc2nc3ccc(=O)cc-3sc2c1	39.8µM*	nt	nt	nt	nt	nt	?
